Source: PubChem BioAssay
Only some compounds are listed: those with a hit (about 7.4% of all), similar ones and a draw of the others.
SMN2 splice enh: enhancers of SMN2 splice variant expression; Potency, µM (series often up to 46.1 µM), for inactives: at the highest dose activity change, positive = activation, hits mostly activators; AID 1458; HEK293 SMN2-luciferase splicing reporter, luminescence, 30-36 h; actives 2.8% (n = 210,000); note: % of control where 0% means no effect; nearly all actives have a fitted effect of over 55% in size
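qHTS luciferase splicing reporter: luminescence rises when SMN2 exon 7 is included in transfected HEK293 cells. Compound exposure lasted 30-36 h at 37C, with 4.5 mM final sodium butyrate as control, followed by a ONE-Glo read.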
Rab9 promoter act: activates the Rab9 promoter | Huh7 Rab9 promoter-luciferase reporter, luminescence, 24 h | Potency, µM (series often up to 9.22 µM), without a hit: at the top dose activation, negative = inhibition, usual class: activators | actives 2.8% (n = 320,000) | AID 485297; note: % of control where 0% means no effect; nearly all actives have a fitted effect of over 60% in size
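Huh7 cells stably carrying Rab9 promoter–luciferase reporter, plated 1500 cells/well, compound added after 2 h and incubated 24 h at 37 °C; luciferase luminescence then read after 10 min with detection reagent.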
NPC1 prom act: NPC1 promoter activation; Huh7 NPC1 promoter luciferase reporter, 24 h; Potency, µM (highest dose often 9.22 µM), for inactives: at the top dose activation, hits mostly activators; actives 2.4% (n = 320,000); note: % of control where 0% means no effect; nearly all actives have a fitted effect of over 60% in size
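Stably transfected Huh7 (NPC1 promoter→luciferase), 1500 cells/well in Opti-MEM + 10% FBS, 2 h settle, then compound 24 h at 37 °C. Luminescence after 10 min with Amplite reagent.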
FLuc counter: inhibits or activates purified firefly luciferase, miR-21 counter-screen; P08659; purified FLuc, Km substrates, luminescence inhibition; Potency, µM (highest dose often 57.5 µM), for the others: at the highest dose activity change, negative = inhibition, hits mostly inhibitors; actives 6.9% (n = 360,000); AID 588342;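 note: plate controls were vehicle for no effect and reference inhibitor for full effect; nearly all actives have a fitted effect of over 55% in size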
Target sequence (P08659 whole entry, looked up): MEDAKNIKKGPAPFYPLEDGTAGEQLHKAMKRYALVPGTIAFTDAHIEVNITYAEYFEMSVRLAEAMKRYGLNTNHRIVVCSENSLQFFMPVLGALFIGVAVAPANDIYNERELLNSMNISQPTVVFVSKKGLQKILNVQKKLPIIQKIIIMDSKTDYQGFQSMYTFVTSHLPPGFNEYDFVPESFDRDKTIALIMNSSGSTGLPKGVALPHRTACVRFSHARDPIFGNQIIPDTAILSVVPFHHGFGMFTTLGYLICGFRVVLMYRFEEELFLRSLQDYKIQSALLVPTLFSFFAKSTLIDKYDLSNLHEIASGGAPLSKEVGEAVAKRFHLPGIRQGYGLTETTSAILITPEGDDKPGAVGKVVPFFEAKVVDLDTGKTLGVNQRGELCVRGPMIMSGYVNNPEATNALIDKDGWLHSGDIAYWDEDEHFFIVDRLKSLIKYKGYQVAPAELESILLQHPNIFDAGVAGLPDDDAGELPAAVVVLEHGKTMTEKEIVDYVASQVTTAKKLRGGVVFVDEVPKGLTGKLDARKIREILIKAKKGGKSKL
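Biochemical qHTS of compounds, final roughly 60 µM downward over six points, against 10 nM purified firefly luciferase using Km concentrations of substrates (10 uM D-luciferin, 10 uM ATP) in Tris acetate pH 7.5 buffer; luminescence output.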
ELG1 genotox: induces genotoxicity in HEK293T cells with luciferase-tagged ELG1; HEK293T ELG1-luciferase reporter, luminescence, 16 h; Potency, µM (series often up to 46 µM), without a hit: at the highest dose activity change, positive = activation, hits mostly activators; actives 1.3% (n = 330,000); note: % of control where 0% means no effect; nearly all actives have a fitted effect of over 60% in size
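Genotoxicity was scored as increased ELG1-luciferase reporter signal, measured by ONE-Glo luminescence (30 min, room temperature). Compound or vehicle exposure of the HEK293T reporter cells lasted 16 hr at 37°C.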
* hit, by the source's call; ? = inconclusive; nt = not tested or not shown; [ ] = dose if it differs, or a comment. Calls come from the whole dose curve; as a rule, active = well fitted curve in the direction sought with a large enough effect; inconclusive = small, poorly fitted or top-dose-only effect, or another doubt; inactive = no such curve, though single readings can be large; an effect the other way counts as inactive or inconclusive. Potency is the fitted concentration of half-maximal effect.

SMILES | SMN2 splice enh | Rab9 promoter act | NPC1 prom act | FLuc counter | ELG1 genotox
C/C(=N\NC(=O)c1c(Cl)c(C)nn1C)c1cccc(NC(=O)COc2ccccc2)c1 | nt | 10% | 10% | -1% | -8%
O=c1oc2ccccc2cc1-c1nc2c(s1)CCCC2 | 1µM* | 0.4µM* | ? | 0.15µM* | ?
O=C(Cc1ccccc1F)Nc1nc(-c2ccc(F)c(F)c2)cs1 | nt | ? | 4% | 13µM* | -24%
C/C(=N\Nc1nc2ccccc2[nH]1)c1ccc(N2CCOCC2)cc1 | ? | ? | 4µM* | 1.1µM* | 10%
Cc1ccc(C(=O)N2CCc3cc(CNC(=O)CSc4ccccc4)ccc32)cc1 | nt | nt | nt | 24µM* | nt
CCc1cc2c(SCC(=O)c3cccs3)ncnc2s1 | ? | 7% | 22% | -12% | 23µM*
CCOC(=O)c1cccc(NC(=O)Cn2ncc3c4ccccc4n(Cc4ccccc4)c3c2=O)c1 | 12% | nt | nt | -2% | nt
Cc1nn(-c2cccc(Cl)c2)c(Cl)c1/C=N/NC(=O)c1cccs1 | nt | 17% | 4% | 0% | ?
O=C(Nc1ccc2c(c1)OCO2)c1ccc(Cl)s1 | 7.1µM* | 2µM* | 2.2µM* | 4.3µM* | 2.6µM*
Cc1cc(C(F)F)n2nc(C(=O)Nc3ccc(F)c(Cl)c3)nc2n1 | 7% | nt | nt | -6% | nt
CC1(C)O[C@H]2[C@@H](O1)[C@@H](C(=O)Nc1cc(F)ccc1F)O[C@@H]1OC(C)(C)O[C@@H]12 | 7% | nt | nt | 2% | nt
CC(=O)CCC1CC(c2ccc(Cl)cc2)=NO1 (stereo not given) | nt | 1.4µM* | 1.1µM* | 7.6µM* | ?
Cc1ccc(S(=O)(=O)Nc2cccc(-c3ccc(N4CCC(C)CC4)nn3)c2)s1 | nt | nt | nt | 0.76µM* | nt
Cc1ccc2nc(-c3ccc(SCC(=O)Nc4nnc(C)s4)nc3)[nH]c2c1 | 14µM* | 2.8µM* | 2.5µM* | 0.6µM* | ?
COc1ccc(N2CCN(C(CNC(=O)c3ccc(C)cc3)c3ccc4c(c3)OCO4)CC2)cc1 (stereo not given) | nt | nt | nt | 0% | nt
COc1ccc(/C=N/NC(=O)CCSc2nc3ccccc3s2)cc1OC | 18% | -6% | -2% | 21µM* | -1%
Cc1ccc(OCc2cc(C(=O)N(C)CCc3ccccn3)no2)cc1C | nt | 3.5µM* | ? | 13µM* | 10%[9.26 µM]
O=C1Nc2ccccc2S/C1=C/NCc1ccccc1Cl | 2% | 12% | 4% | 19µM* | 1%
COc1cc(/C=C(\C#N)c2nc3ccccc3[nH]2)ccc1OCc1cccc(C(F)(F)F)c1 | 4% | nt | nt | 0% | nt
Cc1cccc(Nc2nc(N)nc(CSC(=S)N3CCOCC3)n2)c1 | nt | ? | ? | -4% | 17%
C(=N\N1CCN(Cc2ccccc2)CC1)/c1ccccc1 | nt | 29% | 7% | ? | 7%
CC(C)(C)n1ncc2c(=O)n(Cc3c(F)cccc3Cl)cnc21 | -15% | 4% | 20% | 24µM* | -9%
C/C(=N\NC(=O)c1c(Br)c(C)nn1C)c1cccc(NC(=O)c2ccccc2F)c1 | 9% | 0% | 2% | ? | 0%
C[C@H]1Cc2c(-c3ccccc3)nc3c(c2CO1)CN(C(=O)Nc1cccc(C#N)c1)CC3 | -4%[9.22 µM] | nt | nt | nt | nt
CC1CN/C(=C\C(=O)c2ccc(Cl)cc2)C(=O)N1 (stereo not given) | 3.2µM* | 0.5µM* | 0.4µM* | 2.4µM* | ?
SMILES | SMN2 splice enh | Rab9 promoter act | NPC1 prom act | FLuc counter | ELG1 genotox
O=S(=O)(NCCc1csc2nc(-c3ccc(Cl)cc3)nn12)c1ccc2c(c1)OCCO2 | nt | nt | nt | 1% | nt
Cc1cccc(NC(=O)CC2CCC2)c1 | 4% | 4% | 9% | -11% | 5%
c1ccc(OCc2nc(-c3cccs3)no2)cc1 | ? | 3.2µM* | 3.5µM* | 7.6µM* | 13µM*
COc1ccc2oc(=O)cc(CN3CCN(C(=O)c4ccccc4Br)CC3)c2c1 | -8% | nt | nt | 0% | nt
Cc1c(Cl)cccc1NC(=O)Nc1nnc(N(C)C2CCCCC2)s1 | nt | nt | nt | -10% | nt
O=C(CN1C(=O)CSc2ccc(S(=O)(=O)N3CCCC3)cc21)Nc1cccc(Cl)c1 | nt | nt | nt | -12% | nt
O=C(CCSc1ccccc1)NCCSCc1ccco1 | nt | 0% | 3% | 19µM* | -1%
COc1ccccc1NC(=O)C(=O)NCC(c1ccc2c(c1)OCO2)N1CCN(C)CC1 (stereo not given) | nt | nt | nt | 7% | nt
CC(C)(C)C1CCc2c(sc(NC(=O)CCC(=O)O)c2C(=O)Nc2ccccc2C(F)(F)F)C1 (stereo not given) | -2% | nt | nt | ? | nt
O=C(Nc1nnc(S(=O)(=O)N2CCCCCC2)s1)c1ccccc1 | nt | 4µM* | ? | 6.7µM* | 12%
CCC(Sc1nc2ncccc2[nH]1)C(=O)Nc1ccccc1F (stereo not given) | nt | nt | nt | -3% | nt
CN(C)CCNc1ncnc2c1cnn2-c1ccc(Cl)cc1 | 26% | ? | 16% | 7.6µM* | 21µM*
Nc1c(-c2ccc(Cl)cc2)cnn1-c1ccccc1 | nt | 0.89µM* | 2.2µM* | 4.8µM* | 6.5µM*
CSc1nc2c(cc1C#N)CCC2 | nt | -2% | 1% | -1% | 0%
CCOc1ccc(NC(=O)C(C)Oc2ccccc2C(=O)Nc2ccc(C)c(Cl)c2)cc1 (stereo not given) | 15% | 7% | 0% | 12µM* | -8%
Cc1cc(/C=N/NC(=O)c2ccc(O)cc2)c(C)n1C1CC1 | -1% | -5% | -1% | ? | 1%
CCC(C)NCC(=O)Nc1ccc(-c2nc3cc(NC(=O)CNC(C)CC)ccc3o2)cc1 (stereo not given) | ? | -2% | 0% | -7% | -11%
CC1CCCN(CCOc2ccc3ccccc3c2Br)C1 (stereo not given) | -11% | 22% | 14% | 27µM* | 14%
CNc1cc([N+](=O)[O-])ccc1OCc1ccccc1 | nt | 16% | 16% | 19µM* | 9%
O=C1c2ccccc2NC(c2ccccc2O)N1c1ccc(F)cc1 (stereo not given) | nt | 4µM* | 4µM* | -14% | ?
COc1ccc(/C=C2\CCC(C3CCCC3)C2=O)cc1Cn1cccn1 (stereo not given) | -23% | -4% | -1% | ? | 12%
O=S(=O)(Nc1cccc(-c2ccc3nncn3n2)c1)c1ccccc1F | nt | 1% | 15% | 0% | ?
O=C1CC(SCCO)C(=O)N1c1ccc(Oc2ccccc2)cc1 (stereo not given) | 9% | 21% | 23% | 21µM* | 5%
CC(=O)Oc1ccc2nc(/C=C/c3ccc(C=O)cc3)oc(=O)c2c1 | nt | -2% | -4% | ? | 3%
Cc1ccc(C(=O)O)cc1S(=O)(=O)N1CCC(C(=O)O)CC1 | 11µM* | 0% | 0% | 1% | -1%
CCCCN(CCCC)C(=O)c1c[nH]c2ccc(S(=O)(=O)Nc3cccc(Cl)c3C)cc2c1=O | nt | 2% | -1% | ? | nt
CCC(=O)N1CCc2cc(Br)cc(S(=O)(=O)N3CCCC(C(=O)Nc4cccc(F)c4)C3)c21 (stereo not given) | -8% | nt | nt | -1% | nt
O=C(Nc1ccc(-c2nc3ncccc3o2)cc1)c1ccc(Br)o1 | 19% | 27% | 8% | -8% | 4%
Clc1ccccc1-c1nnc(COc2ccccc2)o1 | 13µM* | nt | nt | 21µM* | nt
O=C(O)CN1C(=O)/C(=C/c2ccc(SCc3ccccc3)o2)SC1=S | 15% | -2% | -4% | 19µM* | 1%
